From PubChem BioAssay AID652054 (National Center for Advancing Translational Sciences (NCATS), 2013)
Several values for one entry are separate records, joined by “and”; a condition that tells them apart may be missing. Equal entries are not always repeated. Screen size: about 360,000 compounds; about 9,100 (2.5%) were called active. About 4% were inconclusive and are not listed. No stated cut-off is given here; in the data, active means max response below about -50%; inconclusive means no clear call, values can overlap the other calls; inactive means above that. The entries come from a sample that favours actives as a whole.

Target: D(3) dopamine receptor (Homo sapiens) (UniProt P35462)
Assay: qHTS of D3 Dopamine Receptor Antagonist: qHTS
Conditions: D3R cells, DiscoveRx beta-arrestin luminescence, antagonist mode; active compounds read low
Excerpt: D3 DARs represent a very important target for the treatment of several neuropsychiatric disorders. Indeed, one of the most promising therapeutic applications for the D3 DAR is in the area of addiction and related disorders. […] These findings have been observed with a number of addictive substances including cocaine, amphetamine, nicotine, and alcohol. […] Antagonism of the D3 DAR may also be therapeutic in the treatment of schizophrenia or psychosis. […] Since the D3 DAR is expressed in areas of the CNS associated with the control of mood and emotion, it has been hypothesized that selective antagonism of the D3 DAR may be effective in treating psychosis without inducing the motor side effects typically seen with D2 DAR antagonists.
This part of the project aims to discover novel antagonist.
NIH Chemical Genomics Center [NCGC]
NIH Molecular Libraries Probe Centers Network [MLPCN]
Assay Submitter (PI): David Sibley, NINDS
Freshly passaged cells are plated in 1536 well white, solid bottom plates at a density of 1500 cells/well in 3microl of complete media. After an overnight incubation at 37 degrees C in 5% CO2, cells are loaded with 23nl of test compound from the compound library (as well as dopamine controls) using a 1536 pintool and incubated at 37 degrees C for 90 minutes. Two microliters of DiscoveRx reagent is then added to all cells, and they are incubated for an additional 30 - 60 minutes at room temperature. Following incubation, luminescence is measured on a ViewLux CCD-based luminometer reader using a 20 sec exposure time.
On the % scale 0 is the no-effect control and ±100 the full control effect.

Chain of D(3) dopamine receptor (Homo sapiens) (P35462 whole entry, looked up): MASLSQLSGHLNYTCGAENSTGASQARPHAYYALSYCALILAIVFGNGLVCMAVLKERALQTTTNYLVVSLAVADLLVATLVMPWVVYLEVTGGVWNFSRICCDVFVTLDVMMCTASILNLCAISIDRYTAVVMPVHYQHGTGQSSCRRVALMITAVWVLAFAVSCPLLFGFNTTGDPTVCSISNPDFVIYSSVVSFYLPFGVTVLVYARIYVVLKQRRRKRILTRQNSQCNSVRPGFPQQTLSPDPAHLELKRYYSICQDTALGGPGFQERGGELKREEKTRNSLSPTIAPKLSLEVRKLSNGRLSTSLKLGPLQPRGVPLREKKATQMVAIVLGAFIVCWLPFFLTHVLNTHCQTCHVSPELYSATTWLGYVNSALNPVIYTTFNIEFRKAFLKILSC

Max response, negative = inhibition, active:
Oc1ccc(Br)cc1/C=N/Nc1ccccn1 -57.7%
Cc1ccc(C(C)(C)C)c(OCCCCN2CCCC2)c1 -80.6%
Cc1ccc(CN2CCN(/N=C/c3ccco3)CC2)c(C)c1 -78.6%
COc1nc(NC2CCCCC2)nc(N2CCCCCC2)n1 -62.8%
CN(c1cccc(NC(=O)c2ccc(CN3CCc4ccccc4C3)cc2)c1)S(C)(=O)=O -69.7%
Cc1cccc(C)c1NC(=O)c1ccc(CN2CCc3ccccc3C2)cc1 -84.7%
CC1(C)CC(=O)C2=C(C1)N=C1SCCC(=O)N1C2c1ccc(C(F)(F)F)cc1 (stereo unspecified) -94.4%
COCCCNCCOCCOc1ccc(Cl)cc1Br -97.1%
O=C(c1ccc(-c2ccccc2)cc1)C1CCCN(C(=O)c2cncs2)C1 (stereo unspecified) -57.7%
OC(COc1ccc(F)cc1Cl)CN1CCc2ccccc2C1 (stereo unspecified) -83.8%
Cc1ccc(SC(CC(=O)c2ccc(C(C)(C)C)cc2)C(=O)O)cc1 (stereo unspecified) -80.7%
Cc1ccc2sc(N(CCN(C)C)C(=O)/C=C/c3cccs3)nc2c1C -69.2%
COc1cc(OC)c2ccc(=O)oc2c1C(CCN1CCN(c2ccccc2)CC1)c1ccc2c(c1)OCO2 (stereo unspecified) -81.3%
COC(=O)[C@H]1[C@H]2C[C@H]3c4[nH]c5ccccc5c4CCN3C[C@@H]2CC[C@@H]1O -113% and -60.5%
COc1ccccc1N1CCN(Cc2ccc(OC)c3ccccc23)CC1 -67.7%
CN(C)CCNC(=O)Nc1cccc(Cl)c1Cl -70.3%

Max response, negative = inhibition, inactive:
CCn1c(SCC(=O)NCC2CCCO2)nc2ccccc21 (stereo unspecified) 1.46%
O=C(NCCS(=O)(=O)NCc1ccc(F)cc1)c1ccccc1 -8.19%
CC1(C(=O)NCc2cccc3ccccc23)CCN1Cc1ccc(-c2ccccc2)o1 (stereo unspecified) 34.9%
CCOC(=O)[C@]12CCCC=C1N(CCC1=CCCCC1)C(=O)[C@H](CC(=O)N1CCN(C(=O)c3ccco3)CC1)C2 0%
C[C@H](CO)N1C[C@H](C)[C@@H](CN(C)S(=O)(=O)c2ccc(Oc3ccccc3)cc2)OCc2cn(nn2)CCCC1=O 2.13%
COc1ccc(OC)c(C(=O)c2ccc(C(=O)N3CCN(Cc4csc(C)n4)CC3)cc2)c1 -18%
CCC(C)C(CO)NC(=O)/C=C/[C@H]1O[C@@H](n2cnc3c(NC(=O)c4ccccc4)ncnc32)[C@H](O)[C@@H]1O (stereo partly specified) 10.7%
COC(=O)c1sc(NC(=S)NC(=O)c2ccc(C)cc2)nc1C 2.14%
FC(F)(F)c1cccc(-c2nc3ccccc3n2C(c2ccccc2)c2nc3ccccc3[nH]2)c1 (stereo unspecified) 7.98%
CC1(C(=O)NS(=O)(=O)c2ccccc2)CCN1C(=O)c1ccccc1 (stereo unspecified) 10.2%
Cc1ccc(NS(=O)(=O)c2ccc(N/N=C/c3ccccc3OCC(=O)O)c([N+](=O)[O-])c2)c(C)c1 -17%
O=CNc1cc(-c2ccc(C(=O)N3CCOCC3)cc2)cn2c(-c3ccc(F)cc3)cnc12 -24.2%
OCC1OC(n2cnc3c(N4CCCC4)ncnc32)C(O)C1O (stereo unspecified) 10.4%
Cc1c(-c2ccccc2)n[nH]c1C(=O)N=Nc1c(O)[nH]c2ccccc12 32.7%
Nc1nnc(SCC(=O)Nc2ccc3nc(SCC(=O)Nc4ccccc4)sc3c2)s1 0.758%
Cc1c(NS(=O)(=O)c2ccc(NC3CCCC3)c([N+](=O)[O-])c2)c(=O)n(-c2ccccc2)n1C -21.5%
CCCc1ccc(S(=O)(=O)N2CCN(C(=O)c3cc(C)on3)CC2)cc1 15.8%
CC(=O)N/C(=C\c1ccccc1)C(=O)OC(C)C(=O)N(C)c1ccccc1 (stereo unspecified) -13.3%
COc1ccc(NC(=O)C(=O)NCC(c2ccco2)N2CCc3ccccc3C2)cc1 (stereo unspecified) 6.38%
COc1ccc(/C=N/NC(=O)CNC(=O)c2ccc(S(=O)(=O)N3CCCC3)cc2)c(OC)c1 -0.269%
Cc1ccc(S(=O)(=O)N(C)C)cc1NC(=O)/C=C/c1cccs1 -18.2%
S=C(NN=C1CCN(Cc2ccccc2)CC1)NC1CCCCC1 -1.61%
O=C(CSc1ccc(Cl)cc1)NC1CC1 20.3%
CCOc1cc2[nH]c(=O)n(Cc3ccc(C(=O)NCCCN4CCCC4=O)cc3)c(=O)c2cc1OCC 6.17%
Cc1cc(C)cc(C(=O)NC(=S)Nc2ccc3[nH]c(=O)[nH]c3c2)c1 -10.1%
CCC(=O)c1ccc(N2CCN(C(=O)c3cc([N+](=O)[O-])ccc3F)CC2)c(F)c1 15%
COc1ccc(-c2ccc3[nH]c4c(c3c2)CCN2C[C@H]3[C@H](C)ON(C)[C@H]3C[C@@H]42)cc1 -2.08%
COC(=O)Cn1c2ccc(C)cc2c2nc(C)sc21 -14.2%
Cn1c(CCN2CCN(c3ccccn3)CC2)nc2cc(NS(=O)(=O)c3ccc(F)cc3)ccc21 0%
CN(C(=O)CN1CCN(c2cc(-c3ccc(OCc4ccccc4)cc3)ncn2)CC1)c1ccccc1 49%
COc1ccc([C@H]2C[C@@H](n3cc(COC(=O)c4ccccc4)nn3)[C@H](O)CN2C(=O)c2cccs2)cc1 -28.2%
Cc1ccc(C(=O)OCC(=O)NCc2ccc3c(c2)OCO3)s1 5.99%
CC1(C(=O)NCc2ccccc2)CSCC(=O)N1CCCn1ccnc1 (stereo unspecified) 11.4%
CCc1nnc(NC(=O)c2cc(S(=O)(=O)N3CCCCC3)ccc2C)s1 -2.53%
O=C(CCl)Nc1cccc(CP(=O)(c2ccccc2)c2ccccc2)c1 -12.5%
CC1CCN(CC(O)COc2ccc(C(=O)c3ccccc3)cc2)CC1 (stereo unspecified) 0%
COc1cccc(CNC(=O)Cc2csc(Nc3nc(=S)[nH]c4ccccc34)n2)c1 11.5%
CC(C)c1cc(C(=O)N(C)C2CCCN(Cc3ccccc3F)C2)n(C)n1 (stereo unspecified) -9.14%
CCOC(=O)C(C(=O)c1ccccc1)C(c1ccccc1)c1nccc2ccccc12 (stereo unspecified) -11.4%
COc1cc(C=NC2CCCCC2)ccc1O 22%
COC(=O)c1ccc2nc(-c3ccccc3)c(Cc3ccc(OC)cc3C)n2c1 -9.42%
O=C(Nc1cccc(C(=O)O)c1)/C(=C\c1ccccc1)NC(=O)c1ccc(Br)o1 -22%
COc1ccc(/C=N/NC(=O)Nc2ccc3nsnc3c2)c(OC)c1 -16.9%
Cc1ccccc1-c1csc(C(O)c2cccc(Cl)c2)n1 (stereo unspecified) -14.8%
CCC(CC)C(C(=O)NC1CCCC1)N1CCN(c2cc(C)nc3ccccc23)CC1 (stereo unspecified) 14.1%
COc1ccc(Sc2ccc(NC(=O)c3cccc(Cl)c3)cc2C#N)cc1 28.7%
CCc1nc2c(OCCOc3ccc(F)cc3)cccn2c1N(C)C(=O)c1ccccc1F 9.16%
COc1ccc(CN2CCN(Cc3ccc(OC)c(OC)c3OC)CC2)cc1 -14%
CC(C)C1Cc2[nH][nH]c(=O)c2C(c2ccc(Cl)cc2)O1 (stereo unspecified) -0.765%
COc1cccc(-c2nc(CS(=O)CC(=O)NCc3ccc(F)cc3)c(C)o2)c1 (stereo unspecified) -12.9%
COc1ccc([C@H]2N[C@]3(CCCN(CC4CCCCC4)C3=O)[C@H]3C(=O)N(C)C(=O)[C@@H]23)cc1 -3.44%
CSc1ncnc2c1ncn2CCCNCc1ccco1 0.282%
CCCCOCCCNC(=O)c1ccccc1OCC -16.2%
FC(F)(F)c1nc(-c2ccccc2)ncc1-c1nnnn1-c1ccccc1 16.8%
CNC[C@H]1OCc2cnnn2CCCC(=O)N([C@H](C)CO)C[C@@H]1C 11.4%
N#CCCC(C#N)(c1cccnc1)N1CCOCC1 (stereo unspecified) -3.79%
CCOC(=O)C1(C)CCCN(C(=O)c2ccc(F)c(Cl)c2)C1 (stereo unspecified) 104%
CCN(CC)C(=O)C(C)N1c2cccc3cccc(c23)S1(=O)=O (stereo unspecified) -22.2%
COc1ccccc1OCCCCCCN1CCN(C)CC1 0.923%
Cc1cccc(C(=O)OCC(=O)NC(C)C2CC3CCC2C3)c1O (stereo unspecified) -13.8%
COc1ccc(-c2cnc3c(c2)C(=O)N([C@H](C)CO)C[C@@H](C)[C@H](CN(C)Cc2ccccc2)O3)cc1 14.3%
O=C(Cc1ccccc1)N/N=C/c1ccc(Cl)cc1Cl -15.7%
COc1ccc(NC(=O)N(C)C[C@@H]2OCc3cn(nn3)CCCC(=O)N([C@H](C)CO)C[C@H]2C)c(OC)c1 -1.72%
CC1=NN(c2ccc(Cl)c(C(=O)O)c2)C(=O)/C1=C/c1ccc(-c2ccccc2[N+](=O)[O-])o1 8.21%
CC(=O)NC(c1ccccc1)c1nc(-c2cccc(C(C)C)c2)cs1 (stereo unspecified) 20.2%
COc1ccc(CN2C(=O)C(CC(=O)NCc3cccc4ccccc34)CC(C(=O)N3CCOCC3)=C2C)cc1 (stereo unspecified) -2.29%
COc1ccc(C(CC(=O)N2CCN(c3ccccc3)CC2)c2c(O)cc(OC)cc2OC)cc1 (stereo unspecified) 8.17%
COc1ccc(-c2coc3c(C(=O)NC(C)C)cccc23)c(C)c1 71.6%
CN1CCN(c2ccc3c(c2)OC[C@H](Cc2ccccc2)NS3(=O)=O)CC1 -23%
O=S1(=O)C[C@@H](N2CCN(CCO)CC2)[C@H](COCc2ccccc2)N1 1.72%
